Screening data deposited in PubChem by National Center for Advancing Translational Sciences (NCATS).
This is one part of a sample in which hits are shown more often than they occur.
PKM2 inhibitor: PKM2 (human) enzyme inhibition | Potency, µM (series often up to 57.5 µM), for the others: at the highest dose activity change, negative = inhibition, hits mostly inhibitors | purified PKM2, ATP generation, Kinase-Glo luminescence | actives 0.058% (n = 260,000) | P14618; note: potency is the fitted concentration of half-maximal effect; nearly all actives have a fitted effect of over 60% in size
Target sequence (P14618 whole entry, looked up): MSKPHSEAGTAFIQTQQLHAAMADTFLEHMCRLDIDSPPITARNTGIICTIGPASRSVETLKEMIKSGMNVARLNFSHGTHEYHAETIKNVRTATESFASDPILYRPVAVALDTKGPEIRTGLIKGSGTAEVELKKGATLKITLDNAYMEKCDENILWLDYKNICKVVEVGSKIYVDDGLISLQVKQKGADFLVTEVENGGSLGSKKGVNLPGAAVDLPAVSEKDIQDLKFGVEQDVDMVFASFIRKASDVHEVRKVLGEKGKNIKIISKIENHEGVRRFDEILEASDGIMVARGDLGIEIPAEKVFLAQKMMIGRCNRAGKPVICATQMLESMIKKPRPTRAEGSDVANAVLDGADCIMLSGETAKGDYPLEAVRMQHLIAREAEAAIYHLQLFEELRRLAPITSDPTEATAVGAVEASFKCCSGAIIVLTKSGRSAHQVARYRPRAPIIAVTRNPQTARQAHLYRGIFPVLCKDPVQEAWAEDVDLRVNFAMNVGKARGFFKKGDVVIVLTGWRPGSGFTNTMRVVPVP
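Coupled luciferase luminescence (Kinase-Glo) detects ATP generated from 0.1 mM ADP and 0.5 mM PEP in imidazole buffer pH 7.2 with KCl, MgCl2; 1 h at room temperature. Enzyme at intermediate activity; normalized to uninhibited and no-enzyme controls.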
PKM2 inh CRC: dose-dependently blocks human pyruvate kinase M2 activity; purified hPK-M2, Kinase-Glo ATP luminescence, 1 h; actives 50% (n = 55); AID 2263; shares compounds with PKM2 inhibitor; Potency, µM (highest dose often 57.5 µM), without a hit: at the top dose activity change, negative = inhibition, actives largely listed as inhibitors
PKM2 FLuc cs: counter-screen for pyruvate kinase M2 inhibitors: firefly luciferase inhibition; actives 30% (n = 55); AID 2265; shares compounds with PKM2 inhibitor; Potency, µM (doses to about 57.5 µM), for the others: at the top dose activity, negative = inhibition, hits mostly inhibitors; Kinase-Glo firefly luciferase, luminescence, 8 min
PKM2 LDH couple: PKM2 (human) inhibition, NADH coupled readout. 55 tested, under 10 active. shares compounds with PKM2 inhibitor. Potency, µM (top dose mostly 57.5 µM), inactives show at the top dose activity change, negative = inhibition, usual class: inhibitors. purified hPK-M2, LDH-coupled NADH fluorescence kinetic
* hit, by the source's call; ? = inconclusive; . = not tested or not shown. Calls come from the whole dose curve; as a rule, active = well fitted curve in the direction sought with a large enough effect; inconclusive = small, poorly fitted or top-dose-only effect, or another doubt; inactive = no such curve, though single readings can be large; an effect the other way counts as inactive or inconclusive.

SMILES	PKM2 inhibitor	others
O=C(c1cc(S(=O)(=O)N2CCOCC2)ccc1Cl)N1CCN(c2ccccn2)CC1	87%
CN(C)/C=C(\C(=O)c1ccc(F)cc1F)c1nnnn1-c1ccccc1	68%
Cc1ccc2nc(-c3ccc(C)o3)c(Nc3ccc(F)cc3)n2c1	.	PKM2 inh CRC=7%;PKM2 FLuc cs=0%;PKM2 LDH couple=?
O=C(C1CCC1)N1CCc2cc(S(=O)(=O)Nc3ccc4c(c3)OCO4)ccc21	92%
COc1ccc2cc(/C(C)=N/NC(=O)C3CC3)ccc2c1	34%
O=C(O)COc1ccccc1/C=N/NC(=O)CN1CCN(S(=O)(=O)c2ccc(Br)cc2)CC1	-11%
COc1ccc(-n2c(SCC(=O)O)nnc2-c2ccc(NC(=O)c3ccccc3)cc2)cc1	40%
Cc1nc2cc(-c3ccccc3)sc2c(=O)n1N	3.5µM*	PKM2 inh CRC=3.7µM*;PKM2 FLuc cs=2.6µM*;PKM2 LDH couple=-5%
Cc1ccnc(NC(=O)c2ccc3c(c2)OCO3)c1	13µM*	PKM2 inh CRC=16µM*;PKM2 FLuc cs=13µM*;PKM2 LDH couple=-10%
Cc1ccc2nc(-c3ccc(C)o3)c(Nc3ccc4c(c3)OCO4)n2c1	.	PKM2 inh CRC=12%;PKM2 FLuc cs=2%;PKM2 LDH couple=-6%
CCCCN=C1NN=C(c2ccc(C)c(C)c2)CS1	72%
Cc1c(C(=O)OCc2ccccc2)nnn1-c1nonc1N	36%
S=C(NCCc1ccccc1)Nc1cnc2ccccc2c1	40%
CC1(C)CC(=O)c2c(oc3ccc(NS(=O)(=O)c4cccc5cccnc45)cc23)C1	32%
CS(=O)(=O)N(CC(=O)N/N=C/c1cc2c(cc1Br)OCO2)c1ccccc1Br	42%
CN(C)CCCC1(O)c2ccccc2C=Cc2ccccc21	-11%
COc1ccc2c(c1)-c1nc(NC(=O)c3cccs3)sc1CC2	1%
COc1cccc(NC(=O)CCN2C(=O)c3ccc([N+](=O)[O-])cc3C2=O)c1	54%
Cc1cc(NC(=O)c2ccccc2)ncc1NC(=O)c1ccco1	?	PKM2 inh CRC=16µM*;PKM2 FLuc cs=?;PKM2 LDH couple=-13%
Cc1ccc(CNC(=O)[C@@H]2C[C@H]2[C@@H](NP(=O)(c2ccccc2)c2ccccc2)c2ccccc2)o1	41%
CCNc1sc(C(=O)c2cccs2)c(N)c1-c1nc2ccccc2s1	44%
CCCCc1n(CC(=O)c2ccc(Cl)cc2)c2ccccc2[n+]1C	-7%
CCOc1ccc(N2C(=O)CC(Sc3ccccc3C(=O)O)C2=O)c([N+](=O)[O-])c1 (stereo unspecified)	60%
COc1cc(C(=O)Nc2ccc(C)cc2)c(-n2cnnn2)cc1OC	86%
C=C(C)C(=O)Nc1cccc(C2=NOC3(C2)C[C@@H](C(N)=O)N(C(=O)/C=C/C=C/C)C3)c1 (stereo partly specified)	87%
SMILES	PKM2 inhibitor	others
Fc1ccccc1-c1ccc(-c2nc3ccc(Cl)cn3c2Nc2ccc(Cl)cc2)o1	.	PKM2 inh CRC=14%;PKM2 FLuc cs=5%;PKM2 LDH couple=2%
O=C(Nc1nc2ccccc2n1CCOc1ccccc1)c1ccco1	-6%
Cc1ccc2nc(-c3ccc(C)o3)c(Nc3ccc(Cl)cc3)n2c1	.	PKM2 inh CRC=21%;PKM2 FLuc cs=-1%;PKM2 LDH couple=?
O=C(OCCN1C(=O)c2ccccc2C1=O)C1CCN(S(=O)(=O)c2cccs2)CC1	51%
Cc1ccc(N2C(=O)CC(C)(C)CC2=O)cc1Cl	0%
O=C(c1cccc([N+](=O)[O-])c1)c1ccc2c(c1)C(=O)N(c1c[nH]c(=O)[nH]c1=O)C2=O	-5%
O=C1c2cccnc2C(Nc2ccccc2Br)N1Cc1ccco1 (stereo unspecified)	31%
N#Cc1nccnc1S(=O)(=O)c1cccs1	53%
COc1ccc(-c2nc(-c3ccccn3)no2)cc1	3.5µM*	PKM2 inh CRC=5.8µM*;PKM2 FLuc cs=3.3µM*;PKM2 LDH couple=-12%
CCOC(=O)C1CCN(c2nc(N)c3c(N)nc(SCC(=O)O)cc3c2C#N)CC1	66%
COc1ccc(CN=C2NN=C(c3ccccc3)CS2)cc1	46%
COCCCNC(=S)N/N=C/c1ccc(O)cc1	32%
Nc1ccccc1N=Cc1ccc(-c2cccc(Cl)c2)o1	78%
C/C(=N\NC(=O)CNc1ccccc1)c1ccccc1	60%
O=C(OCc1nc2ccc(Cl)cc2n1CCO)c1ccc2c(c1)OCO2	87%
CCOc1ccc(OCC(=O)Nc2nccs2)cc1	10µM*	PKM2 inh CRC=10µM*;PKM2 FLuc cs=?;PKM2 LDH couple=-2%
Oc1ccc(-c2nc3ccc4ccccc4c3c3c2CCC3)cc1O	48%
Cc1ccc(N(Cc2cc3ccc(C)cc3[nH]c2=O)S(C)(=O)=O)c(C)c1	74%
O=S(=O)(c1ccc(F)cc1)N1CCN(CC2CC3C=CC2C3)CC1 (stereo unspecified)	51%
CC(=O)N1CC=CC1(CC(C)C)C(=O)NCc1ccc(C)o1 (stereo unspecified)	32%
CC(=O)c1ccc(S(=O)(=O)N2CCN(C(=O)CSc3ccc(C)c(C)c3)CC2)cc1	56%
COc1ccc(-c2nc3oc4cc(OC)ccc4c(=O)c3c(=O)n2Cc2ccco2)cc1	33%
Cc1ccc(Nc2c(-c3ccc(C)o3)nc3ccccn23)cc1	.	PKM2 inh CRC=10%;PKM2 FLuc cs=0%;PKM2 LDH couple=4.6µM*
CC(=O)Nc1ccc(/C(C)=N/Nc2nc(Nc3cccc4ccccc34)nc(N3CCOCC3)n2)cc1	34%
COc1ccc(S(=O)(=O)N(C)c2ccc(C(=O)NCc3ccco3)cc2)cc1	60%
SMILES	PKM2 inhibitor	others
COc1c(O)c(O)cc2c1oc1c3ccccc3oc(=O)c21	39%
Cc1ccccc1Nc1c(-c2ccccc2)nc2cccc(C)n12	.	PKM2 inh CRC=4%;PKM2 FLuc cs=-2%;PKM2 LDH couple=?
NN1C(=O)/C(=C\c2ccco2)SC1=S	35%
Cc1ccc(S(=O)(=O)/N=c2\ccc(Cl)cn2C(F)F)cc1	66%
CSc1sc(C(=O)NN)c2c1C1(CCC2)SCCS1	36%
Cc1ccc(-c2cc(-c3ccc(C)o3)nc(N)c2C#N)cc1	58%
NS(=O)(=O)c1ccc(NC(=O)CSc2nc3ccccc3[nH]2)cc1	41%
COc1cc2c(cc1OC)CN(S(=O)(=O)c1ccc3c(c1)OCCO3)CC2	70%
CNCc1ccccc1Sc1ccc(O)c(O)c1	24%
Cc1ccc(NC(=O)C2C3CCCC2C3c2ccccc2)cc1 (stereo unspecified)	31%
Cn1c(N=Nc2ccccc2)nc2ccccc21	5.6µM*	PKM2 inh CRC=13µM*;PKM2 FLuc cs=5.2µM*;PKM2 LDH couple=30%
O=[N+]([O-])c1ccc(-n2nnnc2-c2ccccc2)cc1	31%
CCCn1c(NC(=O)c2ccco2)nc2ccccc21	87%
CCOC(=O)N1CCN(S(=O)(=O)c2ccc(OCC)cc2)CC1	35%
Cc1ccc(-c2nc3ccc(Cl)cn3c2Nc2ccccc2)o1	.	PKM2 inh CRC=14%;PKM2 FLuc cs=2%;PKM2 LDH couple=-21%
c1ccc2[nH]c(CSc3nnc(-c4ccncc4)o3)nc2c1	134%
Cc1ccc2cc(CCNS(=O)(=O)c3ccc(Br)cc3)c(=O)[nH]c2c1C	50%
CCOc1ccc(NC(c2ccccn2)c2oc(CO)cc(=O)c2O)cc1 (stereo unspecified)	41%
O=C(N/N=C/c1ccc(F)cc1)c1cc(-c2ccco2)nc2ccccc12	74%
